# High-throughput results deposited in PubChem BioAssay by Bradner/Qi Labs at DFCI.
# The sample as a whole holds a higher share of hits than the screen did.
# CBX7 inh: blocks human CBX7 binding to H3K27me3 peptide; O95931; AlphaScreen His6-CBX7 / biotin-H3K27me3 peptide binding; hits give low values; normalised signal (fraction of DMSO) (concentration not given with the values); hit rate 1.1% among 66,000; AID 1224903; in the data active means normalised signal below about 0.5
# Target sequence (O95931 whole entry, looked up): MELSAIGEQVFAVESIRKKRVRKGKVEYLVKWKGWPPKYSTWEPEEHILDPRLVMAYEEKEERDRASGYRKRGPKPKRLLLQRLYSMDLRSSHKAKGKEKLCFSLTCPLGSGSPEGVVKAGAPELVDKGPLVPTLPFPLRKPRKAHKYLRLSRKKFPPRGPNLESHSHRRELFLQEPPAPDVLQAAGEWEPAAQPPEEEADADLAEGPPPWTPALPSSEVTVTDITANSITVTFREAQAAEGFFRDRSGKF
# * marks the source's active call; other numbers are inactive results; ! = not confirmed by another sample.
SMILES,CBX7 inh
Cc1ccc(OCc2nc(C#N)c(N3CCC(C(N)=O)CC3)o2)cc1,0.88
COc1ccc(CNc2ccc3c(c2)ncn3C)cc1OC,1
O=C(CSc1nc(-c2ccccc2)c(-c2ccccc2)[nH]1)Nc1ccccc1-c1ccccc1,1.2
CCCC(=O)NC(c1ccccc1OC)c1cc(Cl)c2cccnc2c1O (configuration not stated),0.84
COc1ccccc1N1CCN(Cc2cc(Br)c(O)c3ncccc23)CC1,0.013*
CC(C(=O)O)C1Sc2ccccc2N(Cc2ccc(F)cc2Cl)C1=O (configuration not stated),0.99
CC1CCCC(NC(=O)Cn2nc(Cc3ccncc3)c3ccccc3c2=O)C1C (configuration not stated),1
CC(C)OCCCNC(=O)C1=CCN(S(=O)(=O)c2ccc(F)cc2)CC1,0.97
CCN(CC)S(=O)(=O)c1ccc2c(c1)N(CC(=O)N1CC(C)CC(C)C1)C(=O)CS2 (configuration not stated),1
Cc1nn(CC(O)Cn2c(C)c(C)c3ccccc32)c(C)c1Br (configuration not stated),0.44*
N=c1n(Cc2ccccc2)c2ccccc2n1CC(O)c1ccc(Cl)cc1 (configuration not stated),0.94
Cc1ccc(NCC(O)Cn2c3c(c4cc(C)ccc42)CCCC3)cc1 (configuration not stated),0.6
CN1CCN(S(=O)(=O)c2ccc3c(c2)CCN3C(=O)C2CC2)CC1,0.99
CCCN(CCC)S(=O)(=O)c1ccc(C(=O)Nc2nnc(COC)o2)cc1,0.82
COc1ccc(-c2csc(Nc3ccccc3OC)n2)cc1Br,0.81
CCC(=O)N1CCc2cc(S(=O)(=O)NC(CC(C)C)C(=O)Nc3cccc(OC)c3)ccc21 (configuration not stated),1
COc1ccc(CN2C(=O)c3cccnc3C2Nc2ccc(OC)cc2)cc1 (configuration not stated),0.017*
COc1cccc(-c2nnc(NC(=O)c3ccc(S(=O)(=O)N4CCCC4)cc3)o2)c1,0.89
Cc1ccc(NC(=O)CSc2nccn2-c2ccc(Cl)cc2)cc1,0.91
O=C(CSc1ncnc2sc3c(c12)CCC3)Nc1ccc(Cl)c(C(F)(F)F)c1,1.2
COC(=O)CSc1nnc(Cc2cc(=O)[nH]c(=O)[nH]2)n1-c1cc(C)ccc1C,0.79
Cc1ccc(-c2noc(CN3CCC(C)CC3)n2)cc1,1.1
CCC1CCCCN1S(=O)(=O)c1ccc(C(=O)Nc2nnc(-c3cccc(OC)c3)o2)cc1 (configuration not stated),0.91
Cc1ccc(NC(=O)CN(c2ccc(C(C)C)cc2)S(=O)(=O)c2c(C)nn(C)c2C)cc1F,1.3
CCOC(=O)c1c(CN)n(C)c2ccc(OC)c(S(=O)(=O)c3ccccc3)c12,1.2
SMILES,CBX7 inh
Cc1ccccc1Cn1c(CNC(=O)Cc2ccccc2)nc2ccccc21,1.2
Cc1nc(N)sc1-c1csc(Nc2cccc(Cl)c2)n1,0.77
COc1ccc(-c2nnc(NC(=O)c3cccc(C)c3)s2)cc1OC,0.99
Cc1cccnc1NC(=O)Cn1nc(Cc2ccncc2)c2ccccc2c1=O,1.6
COc1ccc(OCc2nc(C#N)c(N3CCCCCC3)o2)cc1,0.58
O=C(Nc1ccc(S(=O)(=O)Nc2nccs2)cc1)c1ccccc1Br,1
CCOC(=O)c1oc2ccccc2c1NC(=O)c1ccc(S(=O)(=O)N(C)Cc2ccccc2)cc1,1
COc1cccc(CNc2ccc3c(c2)ncn3-c2ccccc2)c1OC,0.26*
COC(=O)c1ccc(C(=O)NCCc2c(C)[nH]c3ccc(OCc4ccccc4)cc23)cc1,0.82
COc1ccccc1-c1c(C)nn2c(NCc3ccccn3)cc(C)nc12,0.39*
Cc1ccc(-c2nnc(Nc3ccc(S(=O)(=O)Nc4nccs4)cc3)c3ccccc23)cc1,0.36*
COc1ccc(NC(=O)C(Cc2ccccc2)NS(=O)(=O)c2cccc3cccnc23)cc1 (configuration not stated),1
COCCNC(=O)CCc1c(C)nc2cc(-c3ccc(Cl)cc3)nn2c1C,1.1
O=C(O)c1c[nH]c2ccc(S(=O)(=O)NCc3ccccn3)cc2c1=O,0.021*
Cc1ccn2c(NC3CCCC3)c(-c3ccccn3)nc2c1,0.43*
O=C(NCCCN1CCC(Cc2ccccc2)CC1)c1csc2c1CCCCC2,0.96
O=C(CSc1oc(-c2ccc(F)cc2)nc1S(=O)(=O)c1ccccc1)Nc1ccc(F)cc1,0.94
CCOc1ccc(N2C(=O)CC(N3CCC(C(=O)O)CC3)C2=O)cc1 (configuration not stated),0.87
Cc1cccc(CSc2nc3ccncc3n2CC(=O)Nc2ccc(C)cc2Cl)c1,1
O=C(Nc1nnc(C2CC2)o1)c1ccc(S(=O)(=O)N2CCCC2)cc1,0.45*
O=C(CS(=O)(=O)c1nc(-c2ccccc2)cn1-c1ccc(Cl)cc1)Nc1ccc(F)cc1,0.86
Cc1nnc(NC(=O)c2ccc(S(=O)(=O)N3CC(C)OC(C)C3)cc2)o1 (configuration not stated),0.0066*
CCCOc1cccc(-c2cc(C(=O)O)c3ccccc3n2)c1,1.1
CCOC(=O)c1[nH]c2ccc(OCc3ccccc3)cc2c1C,1.1
CCC(C)NC(=O)c1cc2sc(Cl)cc2n1C (configuration not stated),1
SMILES,CBX7 inh
COc1ccc(-c2csc(NC(=O)c3ccc(Oc4ccccc4)cc3)n2)c(OC)c1,0.83
CC1CCC(NC(=O)Cn2ncc3ccsc3c2=O)CC1 (configuration not stated),1
Oc1ccc(-c2[nH]c(-c3cccc(Cl)c3)nc2-c2ccccc2)cc1,0.41*
O=C(NCc1cccs1)c1cnn2c(C(F)(F)F)cc(-c3cccs3)nc12,1
Cc1ccc(C(=O)CSc2n[nH]c(-c3ccncc3)n2)cc1,0.71
CC1CCCN(S(=O)(=O)c2ccc(C(=O)Nc3nnc(-c4cccs4)o3)cc2)C1 (configuration not stated),1
Cc1cc(=O)n2nc(N3CCC(C(=O)Nc4cccc(C)c4C)CC3)sc2n1,1
COC(=O)c1c[nH]n2c(NCCc3ccccc3)c(-c3ccc(C)cc3)nc12,0.84
CCCn1cc(C2CC(=O)N(c3ccc(C)cc3)C2=O)c2ccccc21 (configuration not stated),1
O=C1CN(C(=O)CCc2ccccc2)C(c2ccc(F)cc2)c2cc(Cl)ccc2N1 (configuration not stated),0.73
O=C(CCc1nc2ccccc2n(Cc2ccccc2F)c1=O)NC1CCCCCCC1,1.1
CC(=O)Nc1nc(-c2ccc(Oc3ccccc3)cc2)cs1,0.92
CC(NC(=O)c1cc2c(s1)-c1ccccc1OC2)c1ccc2c(c1)OCCO2 (configuration not stated),1.3
O=C(Nc1nc(-c2ccccn2)cs1)c1cccc(Oc2ccccc2)c1,0.039*
CC1CCN(S(=O)(=O)c2ccc3c(c2)N(CC(=O)N2CCCCC2)C(=O)CO3)CC1,1.1
CCOC(=O)c1cnc2ccc(Cl)cc2c1Nc1ccc(N2CCOCC2)cc1,0.58
O=C(Cc1ccccc1)Nc1c2c(nc3ccccc13)CCC2,0.79
CC(C(=O)NC1CCCCC1)C1Sc2ccccc2NC1=O (configuration not stated),1
CCC1CCCCN1S(=O)(=O)c1ccc(C(=O)Nc2nnc(-c3ccccc3Cl)o2)cc1 (configuration not stated),0.055*
NC(=O)c1ccc(-c2ncc(-c3ccccc3)o2)cc1,0.42*
COc1cccc(-n2ccnc2SCC(=O)Nc2cccc(C(F)(F)F)c2)c1,0.92
CCCCN(C)S(=O)(=O)c1ccc(C(=O)Nc2nnc(COC)o2)cc1,0.089*
O=C(CC(C(=O)N1CCc2ccccc21)n1ccnc1)NCCCN1CCOCC1 (configuration not stated),0.99
COc1ccc(-c2csc(Nc3ccc(C)c(Cl)c3)n2)cc1F,0.39*!
CCc1nnc(NC(=O)c2ccc(S(=O)(=O)N(CC)Cc3ccccc3)cc2)o1,0.76
CC1CCN(CCCNC(=O)c2cnc(N3CCN(c4ncccn4)CC3)c3ccccc23)CC1,1.1
CCOc1ccc(C2C(N3C(=O)c4ccccc4C3=O)C(=O)N2c2ccc(Br)c(C)c2)cc1 (configuration not stated),0.93
CN(Cc1ccccc1)c1oc(COc2ccc(F)cc2)nc1C#N,0.44*
